Screens from PubChem BioAssay.
MEX-5 binding: C. elegans MEX-5 TCR-2 RNA binding activity; Q9XUB2; MEX-5/FITC-TCR2 RNA binding, fluorescence polarization; hits give low values; activity score (negative = inhibition of binding), % at 10 µM; 0.38% of 300,000 active; AID 1832;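 active means inhibition past about -25% in most replicates, and total fluorescence under double the plate's negative control median, limit read from the data; inconclusive means replicates evenly split on the limit, or fluorescence at least double controls; inactive means too little inhibition in most replicates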
GLD-1 RNA inh: GLD-1-TGE RNA interaction inhibition (C. elegans) | Q17339 | purified GLD-1 + fluorescein TGE RNA, fluorescence polarization | inhibition, % at 5.96 µM | 0.44% of 320,000 active;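 active means percent inhibition above a per-plate cutoff, the plate mean of test compounds plus 3 SD, cut at about 30% in these data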
Bcl-xL primary: Bcl-xL (human) inhibition. GST-Bcl-xL / FITC-Bim BH3 peptide fluorescence polarization. 0.7% of 320,000 active. Q07817. inhibition, % at 10.9 µM;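 active means inhibition above the mean of all tested compounds plus 3 SD, cutoff set per campaign, cut at about 30% in these data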;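 further: inhibitors lower millipolarization by displacing the labeled peptide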
Target sequence (Q07817 whole entry, looked up): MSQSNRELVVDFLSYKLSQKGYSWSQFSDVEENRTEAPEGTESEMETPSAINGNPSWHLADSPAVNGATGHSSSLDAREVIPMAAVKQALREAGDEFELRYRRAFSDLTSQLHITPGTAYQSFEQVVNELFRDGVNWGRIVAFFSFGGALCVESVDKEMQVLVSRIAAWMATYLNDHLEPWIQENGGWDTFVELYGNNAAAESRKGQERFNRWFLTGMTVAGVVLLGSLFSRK
MCL1-BIM inh: MCL1-BIM-BH3 interaction inhibition (human). Q07820. GST-MCL1 / FITC-Bim-BH3 fluorescence polarization. inhibition, % at 10.9 µM. 0.68% of 320,000 active. AID 2057;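 active means inhibition above the mean inhibition of all tested compounds plus 3 SD, set per campaign, cut at about 40% in these data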;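 further: higher means more loss of mP so more displacement of Bim peptide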
E coli Lon inh: E. coli protease La inhibition | 0.42% of 360,000 active | purified E. coli Lon protease, fluorescence polarization | inhibition, % at 7.94 µM; in the data active means inhibition above about 13%, passing the limit was not always enough
EBV gp42 block: inhibitors of Epstein-Barr virus glycoprotein 42. Q1HVG2. Fluorescence polarization binding assay, mP read-out. inhibition, % (tested at 21.74 µM). 0.42% of 220,000 active. AID 1085; in the data active means inhibition above about 50%
Target sequence (Q1HVG2 whole entry, looked up): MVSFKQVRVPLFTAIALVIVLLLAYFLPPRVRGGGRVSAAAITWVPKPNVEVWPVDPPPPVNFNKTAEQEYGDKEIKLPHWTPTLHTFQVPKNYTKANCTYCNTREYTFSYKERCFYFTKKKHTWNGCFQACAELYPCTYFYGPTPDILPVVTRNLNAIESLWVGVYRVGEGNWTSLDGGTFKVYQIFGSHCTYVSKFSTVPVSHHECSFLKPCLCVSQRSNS
BCLXL inh confirm: Bcl-xL (human) inhibition, MCL1 counter-screen confirmation | shares compounds with MCL1-BIM inh | GST-Bcl-xL / FITC-Bim BH3 peptide FP binding | inhibition, % at 10.9 µM | 54% of 1,700 active | AID 2166;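 active means inhibition above a cutoff equal to the mean inhibition of all tested compounds plus 3 SD, cut at about 30% in these data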
MCL1 inh confirm: MCL1-BIM-BH3 interaction inhibition, confirmation. inhibition, % at 10.9 µM. 61% of 1,700 active. GST-MCL1 / FITC-Bim-BH3 fluorescence polarization. shares compounds with MCL1-BIM inh;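 active means inhibition above the average of all tested compounds plus 3 SD, cut at about 40% in these data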
Each line names hits and unclear results; the compound was inactive in the other large screens (follow-up assays come after a bar, where shown); ! = repeats disagree. Shown are actives, neighbours in structure and some others; about 1.4% of the full set was active somewhere.

CCNc1ccc(Br)cc(C(=O)/C=C/c2ccc3c(c2)OCO3)c1=O	MCL1-BIM inh 47 | BCLXL inh confirm inactive | MCL1 inh confirm inactive
O=C(O)Cc1c[nH]c2cccc(O)c12	MCL1-BIM inh 45.4 | BCLXL inh confirm inactive | MCL1 inh confirm inactive
O=C(Nc1cccc(S(=O)(=O)NC2=NCCC2)c1)C1CCC1	none
O=C(O)C1Nc2c(Cl)cc(Cl)c(Cl)c2C2C=CCC12 (centres undefined)	Bcl-xL primary 65, MCL1-BIM inh 103 (no result: EBV gp42 block) | BCLXL inh confirm 123 | MCL1 inh confirm 168
CCc1ccc2nc(N(CCCN(C)C)C(=O)c3ccc(S(=O)(=O)N4CCCC4)cc3)sc2c1	MCL1-BIM inh 44 (no result: EBV gp42 block) | BCLXL inh confirm inactive | MCL1 inh confirm inactive
CCOC(=O)NC1(Nc2ccc(C)cc2)Oc2ccccc2O1	MCL1-BIM inh 58.0 | BCLXL inh confirm 41.1 | MCL1 inh confirm 46.0
Cc1cn([C@H]2C[C@H](O)[C@@H](CNCc3cnc(N4CCOCC4)nc3)O2)c(=O)[nH]c1=O	none (no result: MEX-5 binding, GLD-1 RNA inh, Bcl-xL primary, MCL1-BIM inh, EBV gp42 block)
Cc1ccccc1NC(=O)Cc1nc(COC(=O)CCc2ccccc2)cs1	none (no result: MEX-5 binding, EBV gp42 block)
O=[N+]([O-])c1cc(Cl)cc(/C=N\Nc2ccccn2)c1O	none
COc1cc(C(=S)N2CCN(c3ccccc3Cl)CC2)cc(O)c1O	MCL1-BIM inh 58 | BCLXL inh confirm 34 | MCL1 inh confirm 71
O=C(C1CCCCC1)N1C[C@H](n2cc(C3CC3)nn2)[C@@H](O)C[C@@H]1c1ccccc1	none (no result: MEX-5 binding, GLD-1 RNA inh, Bcl-xL primary, MCL1-BIM inh, EBV gp42 block)
Nc1ncnc2c1ncn2[C@@H]1O[C@H](C(=O)N2CCN(c3ccc(Cl)cn3)CC2)[C@@H](O)[C@H]1O	none (no result: MEX-5 binding, GLD-1 RNA inh, Bcl-xL primary, MCL1-BIM inh, EBV gp42 block)
O=c1[nH]c2cc3c(cc2cc1CN(Cc1ccc2c(c1)OCO2)Cc1nnnn1CC1CCCO1)OCO3 (centres undefined)	GLD-1 RNA inh 65.0, Bcl-xL primary 69.8, MCL1-BIM inh 74.3 | BCLXL inh confirm inactive | MCL1 inh confirm inactive
COc1ccc(C(=O)COC(=O)C2CCC(=O)N2)cc1 (centres undefined)	none
Cc1cn2c(-c3cccnc3)nnc2s1	none
COc1cc(/C=C2/C(=O)NN(c3ccc(C)c(Cl)c3)C2=O)cc([N+](=O)[O-])c1O	none (no result: GLD-1 RNA inh, Bcl-xL primary, MCL1-BIM inh, EBV gp42 block)
CCCC1OC23CCCCC2C(C#N)(C(=N)O3)C1(C#N)C#N (centres undefined)	GLD-1 RNA inh 55, Bcl-xL primary 55, MCL1-BIM inh 56 | BCLXL inh confirm inactive | MCL1 inh confirm inactive
S=C1NC2(CCCCC2)Nc2ccccc21	none
O=c1[nH]c(S)c(/C=C2\C=Nc3ccccc32)s1	GLD-1 RNA inh 45, Bcl-xL primary 77, MCL1-BIM inh 76, EBV gp42 block 63 | BCLXL inh confirm 86 | MCL1 inh confirm 108
O=C(O)C1Nc2c(Cl)cc(Cl)cc2C2C=CCC12 (centres undefined)	MEX-5 binding -73, Bcl-xL primary 85, MCL1-BIM inh 105 (no result: EBV gp42 block) | BCLXL inh confirm 52 | MCL1 inh confirm 91
Cc1cc(C(=O)COc2ccc(F)cc2Br)c(C)n1C1CC1	none (no result: MEX-5 binding, GLD-1 RNA inh, Bcl-xL primary, MCL1-BIM inh, EBV gp42 block)
O=C(CCNS(=O)(=O)c1ccccc1C(F)(F)F)NC1CCCCCC1	none (no result: MEX-5 binding, GLD-1 RNA inh, Bcl-xL primary, MCL1-BIM inh, EBV gp42 block)
C=CCOc1ccc(/C=C2\SC(=Nc3cccnc3)NC2=O)cc1	Bcl-xL primary 64, MCL1-BIM inh 64 | BCLXL inh confirm 65 | MCL1 inh confirm 74
COc1cc(C(=O)N2CCN(C(=O)c3cc(-c4ccccc4)n[nH]3)CC2)cc(OC)c1OC	none (no result: EBV gp42 block)
CCCNC(=O)c1nn2cc(Br)cnc2c1Br	none
CSCCC(NC(=O)c1ccc(Cl)cc1)C(=O)OCC(C)=O (centres undefined)	none
CCC(=O)OC1(C)C(=O)C=C2C=C(CCCC(=O)OC)OC=C2C1=O (centres undefined)	MEX-5 binding -31, GLD-1 RNA inh 46, Bcl-xL primary 70, MCL1-BIM inh 86 (no result: EBV gp42 block) | BCLXL inh confirm 41 | MCL1 inh confirm 75
CN=c1scc(-c2ccc(F)cc2)n1/N=C/c1ccc(O)c(O)c1	none (no result: MEX-5 binding, GLD-1 RNA inh, Bcl-xL primary, MCL1-BIM inh)
